The subject of the assay is MDA-MB-468 breast. Nature of the assay: NCI-60 one-dose screen, 48 h (100 = growth as untreated, 0 = no growth, -100 = all killed). As to conditions: 10 µM unless noted.

The structures appear in SMILES notation. About 83,000 compounds went through this panel and 20% of them were active in at least one assay; those are over-represented in the sample as a whole.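 In brief: 96-well plates, 48 h treatment, single concentration, percent growth endpoint.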 A number with no mark means an inactive call. Calls of active or inactive are those of the source. The calls were made as follows: active = growth percent below 10; inactive = the rest.

Regarding `CC1C=CC(OC(=O)C(C)(O)CCC(O)(C(=O)OC2CC(O)C(C(C)C)CC2(C)O)C(C)C)(C(C)C)CC1` (configuration not stated), the growth is -69.9% [4.63 µM] (active).

As for `C#Cc1nc(C2=C(C)C(O)/C(=N/O)C2)cs1` (configuration not stated), the growth was 74.5%.

In the case of `COc1cc(-c2nc(-c3ccccc3)[nH]c2-c2ccnc(NCCCNS(=O)(=O)c3cccc(F)c3)n2)ccc1F`, the growth was 85.1%.

In the case of `O=C(NCc1ccccc1)/C(=C/c1ccccc1)NC(=O)c1ccccc1`, the growth was 93.9%.

Consider `COC(=O)[C@]12CC[C@@H](C)[C@H](C)[C@@H]1C1=CC[C@@H]3[C@@]4(C)C(C=O)=C[C@@](C)(COC(C)=O)[C@@H]4C(=O)C[C@@]3(C)[C@]1(C)CC2`, for which the growth was 33.6%.

As for `CS(=O)(=O)c1cccc(-c2c(-c3cccc(OS(N)(=O)=O)c3)nc3sccn23)c1`, the growth is 104%.

Turning to `COc1ccc(C(=O)/C=C/c2ccc(OCc3ccc(Cl)cc3)c(OC)c2)cc1OC`, the growth is 50.9%.

Consider `Nc1[nH]c(=S)nc2oc(-c3ccccc3)c(-c3ccccc3)c12`, for which the growth was 98.8%.

As to `Cc1cc(N2CCN(C)CC2)nc(NC2CCCC(Nc3ccnc4cc(Cl)ccc34)C2)n1` (configuration not stated), the growth is -52.1% (active).

Turning to `C/C(=C(/c1ccc(Cl)cc1)c1ccc(OCCN2CCCCC2)cc1)c1ccccc1`, the growth is 90.6%.

Consider `CCOC(=O)c1cc(C(=O)c2cc(OC)cc(OC)c2)n2ncc3ccccc3c12`, for which the growth is 8.22% (active).

Turning to `Clc1ccc2c(c1)nnn1c3ncccc3c(Br)c21`, the growth was 76.1%.

Regarding `COC(=O)c1nc(-c2ccccc2)oc1S(=O)(=O)Cc1ccccc1`, the growth is 59.3%.

Turning to `CC(C)=CCC/C(C)=C/CC/C(C)=C/CC/C(C)=C/CSC[C@H](NC(=O)CCCCCN1CCN(C)CC1)C(=O)NC1CCCCC1`, the growth is 79.2%.

As to `Oc1[nH]c2cc(Cl)ccc2c1/C=c1/ccc2c(c1)N=C(c1cc(F)cc(F)c1)N=2`, the growth is -19.6% (active).

Take `Cc1ccc(C23CCC(=O)N2CCc2cncn23)cc1` (configuration not stated): the growth was 85.2%.

For `CCN(CC)Cc1cc(Nc2nc(NC3CCC(N(C)C)CC3)c3ccccc3n2)ccc1OC` (configuration not stated), the growth was -15.1% (active).

As for `COc1ccc(Cn2nc(-c3cc(OC)c(OC)c(OC)c3)c3c2CCc2cnoc2-3)cc1OC`, the growth was -12.8% (active).

`Cc1cc(C)cc(S(=O)(=O)n2ccc(-c3ccc4c(c3)CCC(C)(C)O4)n2)c1`: the growth is 54.6%.

Turning to `Cc1ccc(-c2cc(C(=O)Nc3ccc(S(=O)(=O)N4CCCCC4)cc3)[nH]n2)c(O)c1`, the growth was 38.8%.

On to `COc1ccc(C(=O)C(C#N)c2cc(OC)c(OC)c(OC)c2)cc1` (configuration not stated), for which the growth is 102%.

As to `C=C1C(=O)O[C@H]2[C@H](O)[C@@H](C)CCC/C(C)=C/CC[C@@]3(C)O[C@@H]3C[C@@H]12`, the growth was 61.4%.

Take `COc1cc2nc(-c3ccc(C(F)(F)F)cc3)cc(OCCN3CCCC3)c2cc1OC`: the growth was 89.4%.

`CCCCCCNC(=O)Oc1ccc(/C(=C(/C)c2ccc(Cl)cc2)c2ccc(OCCN3CCCCCC3)cc2)cc1`: the growth was 35.9%.

As for `O=[N+]([O-])c1ccc(-c2nnc(SCc3ccc(O)c4ncccc34)o2)cc1`, the growth was 16.2%.

On to `CCCCCCCC/C=C\CCCCCCCCOc1ccccc1CC(=O)NCC[N+]1(C)CCOCC1`, for which the growth was 65.3%.

In the case of `COc1cc2oc(-c3cccc(C(=O)Nc4ccc5c(c4)OCO5)c3)cc(=O)c2c(O)c1OC`, the growth was 54.6%.

With `NS(=O)(=O)c1ccc(CCN2C(=O)/C(=C\c3ccccc3)C=C2c2ccc(Cl)cc2)cc1`, the growth is 103%.

As for `Cc1cc2cc3c(=O)[nH]c(=O)cc-3n(CC(O)C(O)C(O)CO)c2cc1C` (configuration not stated), the growth was 122%.

Turning to `CC(=O)CCSc1ccc(OC(C)=O)cc1`, the growth is 101%.

For `Cc1cc(C)n(Nc2nc3ccccc3[nH]c2=O)c(=O)c1C#N`, the growth is 90.8%.

With `COc1ccc(-c2ccc(-c3ccc(C(=N)N)s3)s2)cc1`, the growth was -75.9% (active).

Turning to `Cc1cc(N2CCN(c3ccnc4cc(Cl)ccc34)CC2)nc(NC2CCCCC2)n1`, the growth is -5.23% (active).

On to `O=C1C=Cc2ccccc2/C1=C/c1[nH]c(=O)[nH]c1O`, for which the growth was 41.5%.

In the case of `Cc1c2ccncc2c(C)c2c1c1cc(CO)ccc1n2C`, the growth was -46.1% (active).

As for `CS(=O)(=O)Nc1cc(-c2ccc3ncnc(Nc4c(Cl)ccc5c4OCO5)c3c2)cnc1Cl`, the growth is -74.3% (active).

With `O=c1cc(CNc2cc(F)cc(F)c2)c2ccc(I)cc2[nH]1`, the growth is 19%.

These data come from PubChem BioAssay (NCI).
